# About 83,000 compounds went through this panel and 20% of them were active in at least one assay; those are over-represented in the sample as a whole.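 Assay: single dose, 48 h. Readout: percent growth (0 = no net growth; negative = cell death). Active: <10.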 A number with no mark means an inactive call. The source made the active and inactive calls.
# Columns and labels:
# Experiment in all cases: NCI-60 one-dose screen, 48 h (100 = growth as untreated, 0 = no growth, -100 = all killed)
# HCT-15 colon = settings: 10 µM unless noted
# HT29 colon = settings: 10 µM unless noted
# SNB-75 CNS = settings: 10 µM unless noted
# SNB-19 CNS = settings: 10 µM unless noted
# U251 CNS = settings: 10 µM unless noted
# PC-3 prostate = settings: 10 µM unless noted
# SK-MEL-5 melanoma = settings: 10 µM unless noted
# UACC-62 melanoma = settings: 10 µM unless noted
# LOX IMVI melanoma = settings: 10 µM
# SK-MEL-28 melanoma = settings: 10 µM unless noted
# EKVX NSCLC = settings: 10 µM unless noted
# SN12C renal = settings: 10 µM unless noted
# UO-31 renal = settings: 10 µM unless noted
# TK-10 renal = settings: 10 µM unless noted
# ACHN renal = settings: 10 µM unless noted
# A498 renal = settings: 10 µM unless noted
# CCRF-CEM leukemia = settings: 10 µM unless noted
# MOLT-4 leukemia = settings: 10 µM unless noted
# CAKI-1 renal = settings: 10 µM unless noted
# SK-MEL-2 melanoma = settings: 10 µM unless noted
Structure (SMILES),growth (HCT-15 colon),growth (HT29 colon),growth (SNB-75 CNS),growth (SNB-19 CNS),growth (U251 CNS),growth (PC-3 prostate),growth (SK-MEL-5 melanoma),growth (UACC-62 melanoma),growth (LOX IMVI melanoma),growth (SK-MEL-28 melanoma),growth (EKVX NSCLC),growth (SN12C renal),growth (UO-31 renal),growth (TK-10 renal),growth (ACHN renal),growth (A498 renal),growth (CCRF-CEM leukemia),growth (MOLT-4 leukemia),growth (CAKI-1 renal),growth (SK-MEL-2 melanoma)
O=C1NCC2CCCC1C2 (centres undefined),104%,105%,77.2%,99.6%,112%,114%,107%,105%,103%,110%,118%,101%,92.7%,101%,111%,133%,104%,103%,–,–
Cc1ccc(OC(=O)c2ccccc2)cc1,118%,95.3%,108%,109%,94.8%,105%,101%,112%,105%,120%,122%,109%,97.2%,98.1%,117%,95.6%,108%,104%,114%,–
CCCC(OC(C)=O)c1ccc2c(c1)OCO2 (centres undefined),115%,103%,96.9%,105%,96%,102%,102%,102%,103%,106%,117%,106%,86.8%,106%,111%,96.7%,105%,–,101%,–
O=C(NCc1ccco1)Nc1cccc2c(NC(=O)NCc3ccco3)cccc12,99.2% [100 µM],55.2% [100 µM],49.7% [100 µM],52.6% [100 µM],64.8% [100 µM],42.9% [100 µM],90% [100 µM],96.6% [100 µM],–,91.3% [100 µM],116% [100 µM],33.9% [100 µM],103% [100 µM],131% [100 µM],106% [100 µM],110% [100 µM],44.7% [100 µM],–,100% [100 µM],78.2% [100 µM]
COc1cc(-c2ccc(NC(=O)CC(C)=O)c(OC)c2)ccc1NC(=O)CC(C)=O,96.7%,107%,82.2%,101%,89.6%,95.1%,98.1%,102%,–,111%,108%,104%,86.3%,115%,88.6%,110%,100%,–,97%,108%
CN(C)CCOC(=O)Nc1ccc(Cc2ccc(NC(=O)OCCN(C)C)cc2)cc1,63.1% [100 µM],14.5% [100 µM],89% [100 µM],99.6% [100 µM],69.4% [100 µM],60.5% [100 µM],54.8% [100 µM],1.99% [100 µM] (active),–,18.7% [100 µM],102% [100 µM],97.5% [100 µM],68.6% [100 µM],124% [100 µM],86.8% [100 µM],126% [100 µM],51.3% [100 µM],37.6% [100 µM],73% [100 µM],101% [100 µM]
O=C(CCl)Nc1ccccc1SCc1cc(Cl)cc2c1OCOC2,88.5%,82.5%,73.9%,99.5%,88.9%,82.2%,63.3%,81.2%,-76% (active),94%,–,91.3%,75.7%,126%,85.5%,103%,-27.5% (active),50.7%,35%,–
C=C(C)[C@@H]1CC[C@]2(CO)CC[C@]3(C)[C@H](CC[C@@H]4[C@@]5(C)CC[C@H](O)C(C)(C)[C@@H]5CC[C@]43C)[C@@H]12,89.7%,46.2%,3.72% (active),48%,24.9%,38.7%,-60.5% (active),60.5%,32.2%,–,–,47.5%,27.8%,51%,18.3%,–,75.7%,71.1%,72.6%,82.1%
COc1nc(Nc2cccc(C(F)(F)F)c2)nc(OC)n1,103%,96.1%,84.3%,101%,89.4%,98.7%,94%,103%,107%,109%,–,102%,84.3%,111%,110%,85.3%,95.5%,86.4%,103%,–
Nc1cccc2cccc(O)c12,83%,107%,78.5%,98.7%,70.5%,69.6%,86.9%,86.4%,85.1%,111%,–,91%,–,83.7%,80%,97.9%,52.8%,83%,101%,–
CC1CCC(C(C)(C)[N+](C)(C)C)CC1 (centres undefined),98.1%,97.8%,89%,101%,96.6%,96.9%,103%,104%,102%,–,96.6%,102%,–,95.6%,105%,86.8%,98.4%,101%,103%,114%
S=c1nc(-c2ccccn2)c(-c2ccccn2)n[nH]1,100%,103%,107%,112%,102%,97.7%,108%,116%,95.9%,114%,–,118%,81.1%,98.6%,109%,119%,97.2%,87.7%,110%,–
Oc1cc2ccccc2c(-c2c(O)c(O)cc3ccccc23)c1O,28.2%,45.3%,41.5%,41.5%,33.9%,14.7%,33.4%,27.9%,–,53.2%,35.9%,49.3%,13.7%,19.4%,23.2%,59.1%,-12.5% (active),30.6%,19.1%,5.57% (active)
CC1CN(CCO)CC(C)O1 (centres undefined),102%,114%,96.5%,102%,102%,104%,102%,94.1%,–,104%,102%,93.8%,90.7%,106%,107%,114%,100%,–,93.5%,133%
NC(=S)N/N=C/c1ccc(Cl)cc1,103%,108%,103%,107%,99.7%,99.6%,99.1%,109%,99.1%,107%,–,128%,94.8%,106%,108%,99.5%,–,88.4%,–,–
Clc1cccc(Cl)c1CSc1nc2ccccc2n2cccc12,68.2%,79.6%,86.5%,105%,95.3%,96.5%,103%,96.3%,96.4%,103%,–,102%,71.8%,103%,97.3%,115%,100%,92.9%,70.5%,–
Oc1ccc(N=Cc2ccc(OCc3ccccc3)cc2)cc1,96.6%,109%,92.1%,91.3%,102%,92.5%,92.2%,88.6%,100%,106%,–,101%,79.9%,99.3%,99.7%,75.8%,82.4%,97.1%,98.1%,–
COC(=O)C1=C(C)C(=O)CC1,121%,98.3%,94.4%,104%,115%,96.2%,110%,100%,–,110%,131%,98.3%,89%,108%,99.7%,109%,99.6%,101%,116%,115%

# Source: PubChem BioAssay (NCI)
